# Compound activity as filed in PubChem BioAssay.
# In the library only some 2.8% were active in any assay of this set; here they are far more common.
# Pol eta inh-1 = inhibitors of human DNA polymerase eta; 390,000 compounds, 1.2% hits; Potency, µM (series often up to 114 µM), inactives show at the highest dose activity change, negative = inhibition, usual class: inhibitors; recombinant Pol eta, fluorescent DNA replication assay; further: potency means the concentration at half of the fitted maximal effect; on the % scale 0 is the no-effect control and ±100 the full control effect
#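 Pol eta (10 nM) was preincubated with compounds for 15 min at room temperature, after which fluorescent replication substrate (50 nM final) was added to start the reaction. Fluorescence was read kinetically at 0 and 10 min.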
# Pol beta inh = blocks human DNA polymerase beta activity; P06746; Pol beta primer extension/strand displacement, fluorescence kinetic; Potency, µM (highest dose often 114 µM), without a hit: top-dose activity change, negative = inhibition, usual class: inhibitors; 340,000 compounds, 1.3% hits; further: potency means the concentration at half of the fitted maximal effect; on the % scale 0 is the no-effect control and ±100 the full control effect
#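 Pol beta (10 nM) was preincubated with compound for 15 min at room temperature. The reaction was then started with 50 nM substrate and read immediately and after a further 10 min at room temperature.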
# Pol iota inh = DNA polymerase iota (human) inhibition; Q9UNA4; Pol iota fluorescent replication assay, 10 min; Potency, µM (series often up to 115 µM), for inactives: at the top dose activity, negative = inhibition, usual class: inhibitors; 390,000 compounds, 1% hits; AID 588590; further: potency means the concentration at half of the fitted maximal effect
#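 Pol iota at 10 nM preincubated 15 min with compounds at room temperature; reaction started with fluorescent substrate, 50 nM final. Fluorescence read kinetically at 0 and 10 min; buffer-only wells as negative control.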
# PI5P4K alpha inh = PI5P4K alpha (human) kinase inhibition | PI5P4Kalpha enzyme, ADP-Glo luminescence, 60 min; hits give low values | max response, % | P48426 | AID 652105 | 330,000 compounds, 1.2% hits; active means max response of -50% or lower; inconclusive means between -30% and -50%; inactive means -30% or higher; further: value at the top dose of about 77 µM; on the % scale 0 is the no-effect control and ±100 the full control effect
#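 Human PI5P4Kalpha with substrate in 0.038 M HEPES pH 7.4, 0.28 mM EGTA, 0.1% CHAPS, 5% DMSO; reaction started with 5 microM ATP (final), 60 min at room temperature. ADP formed read by ADP-Glo luminescence.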
# Pol kappa inh-1 = inhibitors of human DNA polymerase kappa; Q9UBT6; purified Pol kappa, fluorescent DNA synthesis assay, 10 min; Potency, µM (series often up to 107 µM), without a hit: top-dose activity, negative = inhibition, usual class: inhibitors; 400,000 compounds, 0.53% hits; AID 588579; further: potency means the concentration at half of the fitted maximal effect; on the % scale 0 is the no-effect control and ±100 the full control effect
# Target sequence (Q9UBT6 whole entry, looked up): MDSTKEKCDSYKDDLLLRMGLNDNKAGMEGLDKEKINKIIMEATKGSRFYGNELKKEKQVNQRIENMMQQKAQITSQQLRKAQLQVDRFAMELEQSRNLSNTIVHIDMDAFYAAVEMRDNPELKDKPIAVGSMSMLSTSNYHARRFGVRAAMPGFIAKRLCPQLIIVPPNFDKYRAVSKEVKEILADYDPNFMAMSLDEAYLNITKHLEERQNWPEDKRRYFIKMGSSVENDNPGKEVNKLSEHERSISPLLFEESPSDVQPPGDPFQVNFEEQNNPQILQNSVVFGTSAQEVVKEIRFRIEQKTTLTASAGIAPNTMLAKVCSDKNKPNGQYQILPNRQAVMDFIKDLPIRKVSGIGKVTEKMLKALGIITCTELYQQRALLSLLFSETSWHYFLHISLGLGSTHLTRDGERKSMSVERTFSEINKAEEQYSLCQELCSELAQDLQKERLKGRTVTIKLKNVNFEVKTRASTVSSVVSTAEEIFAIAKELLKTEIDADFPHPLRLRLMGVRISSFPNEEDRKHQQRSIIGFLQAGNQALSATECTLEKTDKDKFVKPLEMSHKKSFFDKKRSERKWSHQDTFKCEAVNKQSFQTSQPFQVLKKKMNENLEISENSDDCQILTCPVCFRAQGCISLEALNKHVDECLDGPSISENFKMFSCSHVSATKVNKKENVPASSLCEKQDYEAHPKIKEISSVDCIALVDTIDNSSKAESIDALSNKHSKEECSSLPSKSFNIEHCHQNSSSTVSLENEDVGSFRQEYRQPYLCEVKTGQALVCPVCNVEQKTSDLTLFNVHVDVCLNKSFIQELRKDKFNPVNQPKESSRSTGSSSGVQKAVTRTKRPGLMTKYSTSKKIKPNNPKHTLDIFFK
#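 First, compounds were pin-transferred onto 10 nM Pol kappa. After 15 min at room temperature, substrate was added to 50 nM final. Fluorescence was then measured kinetically at 0 and 10 min.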
# WRN inhibitor = blocks human WRN helicase | AID 651768 | Potency, µM (doses to about 114 µM), for inactives: at the top dose activity change, negative = inhibition, actives largely listed as inhibitors | Q14191 | WRN helicase unwinding, fluorescent forked duplex, kinetic | 360,000 compounds, 0.46% hits; further: potency means the concentration at half of the fitted maximal effect; on the % scale 0 is the no-effect control and ±100 the full control effect; nearly all actives have a fitted effect of over 55% in size
#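 Kinetic red-fluorescence monitoring (525/598 nm) tracks WRN helicase activity after 100 nM fluorophore-quencher forked duplex and 2 mM ATP are added to 20 nM enzyme pretreated 15 min at room temperature with compound.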
# PGK validate = validation of Trypanosoma brucei phosphoglycerate kinase inhibitors; shares compounds with Pol kappa inh-1; TbPGK coupled GAPDH assay, Kinase-Glo luminescence; AID 686980; Potency, µM (doses to about 57.5 µM), without a hit: top-dose activity change, negative = inhibition, actives largely listed as inhibitors; 500 compounds, 79% hits; further: potency means the concentration at half of the fitted maximal effect; on the % scale 0 is the no-effect control and ±100 the full control effect; nearly all actives have a fitted effect of over 65% in size
# Pol iota confirm = Confirm cherry-picked inhibitors of human polymerase iota | Potency, µM, hits mostly inhibitors | AID 720496 | shares compounds with Pol kappa inh-1 | Pol iota primer extension, TAMRA/BHQ fluorescence | 1,500 compounds, 77% hits; further: potency means the concentration at half of the fitted maximal effect
# GALK confirm = galactokinase (human) inhibition, confirmation; shares compounds with Pol eta inh-1; purified GALK, Kinase-Glo ATP depletion luminescence; Potency, µM (highest dose often 115 µM), inactives show at the top dose activity, negative = inhibition, hits mostly inhibitors; 150 compounds, 70% hits; AID 2015
# Redox cycling = counter-screen for GALK inhibitors: redox cycling H2O2 generation; 150 compounds, 40% hits; shares compounds with Pol eta inh-1; Phenol red-HRP H2O2 redox cycling, absorbance 600 nm; Potency, µM (series often up to 115 µM), without a hit: at the highest dose activity change, negative = H2O2 signal, usual class: inhibitors
# HEK293 tox = HEK-293 cytotoxicity, GALK inhibitor secondary; AID 2547; Potency, µM (top dose mostly 46.1 µM), inactives show at the highest dose activity change, negative = cytotoxicity, actives largely listed as inhibitors; HEK-293 viability, ATP luminescence (CellTiter-Glo), 24/48 h; shares compounds with Pol eta inh-1; 170 compounds, 10% hits; further: potency means the concentration at half of the fitted maximal effect; on the % scale 0 is the no-effect control and ±100 the full control effect
# Pol kappa inh-2 = Pol kappa (human) inhibition, cherry-pick confirmation | shares compounds with Pol eta inh-1 | purified Pol-kappa, fluorescent strand-displacement substrate | Potency, µM, hits mostly inhibitors | 920 compounds, 76% hits; further: potency means the concentration at half of the fitted maximal effect
# Pol eta inh-2 = confirmation of human DNA polymerase eta inhibitors; 2,600 compounds, 64% hits; Pol eta primer extension, TAMRA/BHQ fluorescence, 10 min; shares compounds with Pol eta inh-1; Potency, µM, most hits filed as inhibitors; further: potency means the concentration at half of the fitted maximal effect
# Numbers without * were called inactive; ? = inconclusive; nt = no result shown; ! = a repeat was not active; [ ] = dose if it differs, or a comment. Unless noted, the call rests on the fitted dose curve; in most records, active means well fitted curve in the direction sought with a large enough effect; inconclusive means small, poorly fitted or top-dose-only effect, or another doubt; inactive means no such curve, though single readings can be large; an effect the other way counts as inactive or inconclusive.
SMILES,Pol eta inh-1,Pol beta inh,Pol iota inh,PI5P4K alpha inh,Pol kappa inh-1,WRN inhibitor,Pol iota confirm,Pol eta inh-2,others
COc1ccc(C(=O)/C=C/c2ccc(OCc3ccccc3)cc2)cc1CSCC(=O)O,45µM*,5%,45µM*,-21,-20%,?,?,?,
O=C(O)CSc1cc(NS(=O)(=O)c2cccc([N+](=O)[O-])c2)c2ccccc2c1O,22µM*,79µM*,3.2µM*,-29,?,40µM*,27*,27*,GALK confirm=33µM*;Redox cycling=21µM*;HEK293 tox=-16%
CN1CCN(Cc2c(C(=O)N/N=C/c3cccc(Br)c3)nnn2-c2nonc2N)CC1,-2%,3%,-7%,-2,4%,1%,nt,nt,
COc1ccc2c(c1)c(=O)oc1cc(OCC(=O)N3CCc4ccccc4C3)ccc12,89µM*,11µM*,?,nt,?,?,34*,76*,PGK validate=3.3µM*;Pol kappa inh-2=8.4*
CCOc1ccc2c(ccc(/C=C/c3cc(C)c4cccnc4c3O)[n+]2C)c1,20µM*,nt,?,-85*,?,10µM*,19*,21*,Pol kappa inh-2=19*
O=C(O)CCNc1cc(N2CCN(C(=O)c3ccco3)CC2)c2noc3c2c1C(=O)c1ccccc1-3,3.2µM*,18µM*,?,-58*,13µM*,18µM*,17*,6.7*,PGK validate=21µM*;Pol kappa inh-2=?
Cc1[nH]c2ccc(Br)cc2c1CCNC(=O)c1cc2ccccc2oc1=O,1%,1%,-16%,nt,-12%,nt,nt,nt,
O=C1/C(=C\c2cc(Cl)c(O)c(Cl)c2)SC(=S)N1Cc1ccccc1,50µM*,?,10µM*,-102*,-28%,11µM*,84*,nt,GALK confirm=27µM*;Redox cycling=5%;HEK293 tox=?
NC(=S)n1[nH]c(-c2ccc([N+](=O)[O-])cc2)c(N=Nc2cccc([N+](=O)[O-])c2)c1=O,28µM*,0%,?,?,?,?,67*,48*,PGK validate=13µM*
O=C(O)c1ccc(/C=C/c2ccc3cccc(O)c3n2)cc1,79µM*,?,?,-24,-35%,-22%,24*,?,Pol kappa inh-2=19*
O=C(NNC(=O)c1ccccc1F)c1ccc2nc[nH]c2c1,?,?,-25%,-7,-15%,-4%,nt,nt,
COc1ccc(-c2nnc(SCC(=O)Nc3cccc(C)c3)s2)cc1,-3%,-4%,5%,nt,-11%[60.1 µM],nt,nt,nt,
COc1cccc(CNCCSc2nnnn2C)c1OCc1ccc(Cl)cc1Cl,-11%,-25%,-17%,nt,-11%,nt,nt,nt,PGK validate=0%
CN(C)c1ccc(N=Nc2ccc(C(=O)O)cc2)cc1,3.5µM*,10µM*,11µM*,?,32µM*,?,21*,4.3*,
CCCC[C@@H]1CCCO[C@@](C(=O)NCCOC)(C(F)(F)F)C1,nt,nt,8%,nt,1%,nt,nt,nt,
CCOc1ccc(S(=O)(=O)Nc2cc(SCC(=O)O)c(O)c3ccccc23)cc1,45µM*,?,10µM*,?,-32%,79µM*,?,?,
C=CCN1C=C2C(=O)C(C)(OC(=O)CCC(=O)OC)C(=O)C=C2C=C1C1CC1 (stereo unspecified),-4%,-15%,85%,0,-5%,-2%,nt,nt,
CC(OC(=O)/C(C#N)=C/c1ccc(N(C)C)cc1)C(=O)N(C)c1ccccc1 (stereo unspecified),79µM*,nt,50µM*,-7,79µM*,56µM*,24*,34*,
CCc1ccc(-c2nc3c(=O)n(C)c(=O)nc-3n(CC)n2)cc1,nt,nt,-98%,nt,-20%,nt,2.1*,1.5*,
Cn1c(SCC(=O)N/N=C/C=C/c2ccco2)nc2ccccc21,14µM*,22µM*,35µM*,?,79µM*,?,67*,76*,
CN(C)CC[C@H](c1ccc(Br)cc1)c1ccccn1,nt,nt,nt,nt,-3%[12 µM],nt,nt,nt,
O=C(O)CCN1C(=O)/C(=C\c2cccc(Oc3ccccc3)c2)SC1=S,40µM*,?,25µM*,0,?,?,?,76*,
Cc1ccccc1OC(=O)CSc1nnc(-c2cccs2)o1,-18%,-9%,24%,nt,-3%,nt,nt,nt,
O=C(O)/C(=C\c1ccc(Cl)c([N+](=O)[O-])c1)c1ccc(S(=O)(=O)N2CCCC2)s1,22µM*,nt,40µM*,-25,?,-4%[11.6 µM],?,?,Pol kappa inh-2=?
COC(=O)C(C)Sc1nnc2cc(C)c3cc(C)cc(C)c3n12 (stereo unspecified),-13%,3%,9%,nt,-10%,nt,nt,nt,
O=C(O)C(c1ccccc1)N1C(=O)/C(=C\c2ccc(-c3ccccc3Cl)o2)SC1=S (stereo unspecified),40µM*,?,11µM*,?,-12%,50µM*,60*,38*,PGK validate=8.2µM*;Pol kappa inh-2=11*
